Measured values taken from PubChem BioAssay (NCI).
About 83,000 compounds went through this panel and 20% of them were active in at least one assay; those are over-represented in the sample as a whole.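 Results are percent growth after 48 hours of single-concentration exposure. 100 means growth as in untreated cells, lower positive values show inhibition; negative values down to -100 show cell death.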 A number with no mark means an inactive call. Active and inactive are the calls of the source. Rule for the calls: active = growth percent below 10; inactive = the rest.

Key:
Assay in all cases: NCI-60 one-dose screen, 48 h (100 = growth as untreated, 0 = no growth, -100 = all killed)
Settings in all cases: 10 µM
[1] = system: HCT-15 colon
[2] = system: HT29 colon
[3] = system: SNB-75 CNS
[4] = system: SNB-19 CNS
[5] = system: U251 CNS
[6] = system: PC-3 prostate
[7] = system: SK-MEL-5 melanoma
[8] = system: UACC-62 melanoma
[9] = system: LOX IMVI melanoma
[10] = system: SK-MEL-28 melanoma

Compound | growth [1] | growth [2] | growth [3] | growth [4] | growth [5] | growth [6] | growth [7] | growth [8] | growth [9] | growth [10]
COc1ccc2[nH]c(O)c(N=NC(=O)c3cc(-c4ccc(C)cc4)nc4ccccc34)c2c1 | 62.8% | 113% | 95.4% | 95.1% | 88.5% | 93.6% | 94.6% | 96.5% | 83.5% | 97.5%
CC(C)C1=C[C@@]23CC[C@@H]4[C@](C)(CCC[C@]4(C)C(=O)NCc4ccccc4)[C@H]2C[C@@H]1[C@H]1C(=O)OC(=O)[C@H]13 | 9.01% (active) | 18.8% | 69.6% | 37.9% | 25.1% | 33.3% | 72.2% | 50.2% | -8.46% (active) | 68.1%
O=C(Cc1ccc2c(c1)CN(C1CCC(=O)NC1=O)C2=O)NCCc1ccccc1 (stereo not given) | -0.692% (active) | 31.3% | 1.96% (active) | 15.6% | 67.8% | 11.9% | -54.2% (active) | 53.7% | 81.2% | 37.4%
O=C(CSc1nnc(-c2ccc3nc(-c4ccccc4)[nH]c3c2)o1)Nc1ccc(Cl)cc1 | 15.7% | 17.4% | 66.1% | 63.9% | 48.9% | 43.3% | 15.3% | 34.3% | -2.86% (active) | 41.8%
Cn1cc(/C=N/Nc2ccnc3cc(Cl)ccc23)c2ccccc21 | -92.2% (active) | -40.1% (active) | -85.8% (active) | -79.8% (active) | -49.8% (active) | -51.5% (active) | -98.2% (active) | -66.1% (active) | -83.7% (active) | -89.6% (active)
Cc1noc2c(Cc3ccccc3)nn(CC(=O)N/N=C/c3ccc(Cl)cc3)c(=O)c12 | 86.3% | 65.8% | -3.5% (active) | 71.3% | 21.6% | 76.4% | 85.5% | 92.9% | 48.7% | 104%
Cc1cc(C)nc(NS(=O)(=O)c2ccc(N/C(N)=N/c3nccc(-c4ccccc4)n3)cc2)n1 | 59.4% | 83.5% | 88.3% | 77.8% | 77.6% | 65.4% | 46.3% | 59% | 39.4% | 74.5%
Cc1ccc(NCC(=O)Nn2c(COc3ccccc3)nc3ccccc3c2=O)cc1 | 93% | 92.4% | 23.4% | 6.78% (active) | 62.2% | 74.2% | 85.9% | 61.3% | 91.6% | 91.3%
COc1ccc(CN2[C@@H](C(=O)NCc3ccc(C(=O)NO)cc3)Cc3c([nH]c4ccccc34)[C@@H]2C2CC2)cc1 | 19.5% | 10.9% | -12% (active) | 34.4% | 24.8% | 30.2% | -19.9% (active) | 3.09% (active) | 11.7% | 24.8%
Brc1ccc(N/N=C/c2c[nH]c3ccccc23)nc1 | 8.57% (active) | 14% | 26.7% | 43.9% | 19.9% | 20% | 51.8% | 54.8% | -2.43% (active) | 63.6%
CC1=C(C(=O)OC(C)C)C(c2ccc(O)cc2)NC(=S)N1 (stereo not given) | 102% | 108% | 217% | 101% | 102% | 94.7% | 106% | 93.4% | 94.4% | 109%
O=C(CNc1nc(-c2ccccc2)cs1)Nc1cccc([N+](=O)[O-])c1 | -79.4% (active) | -61.6% (active) | -36.5% (active) | -88.1% (active) | -62.6% (active) | -18.5% (active) | -100% (active) | -84% (active) | -100% (active) | -84.9% (active)
C=CCn1c(SCC(=O)Nc2ccc(C(=O)/C=C/c3ccccc3)cc2)nnc1-c1c[nH]c2ccccc12 | -57.2% (active) | -31.5% (active) | 82.3% | 54.1% | -52.5% (active) | 39.4% | 27.7% | 47% | -100% (active) | 68.5%
Cc1cccc(-c2nc(Nc3ccccc3C(=O)O)c3ccccc3n2)c1 | 14.3% | 39.7% | 55.3% | 21.2% | 26.6% | 29.5% | 6.01% (active) | 28% | 36.4% | 50%
O=C(Nc1ccc(I)cc1F)c1cc(-c2ccc(F)cc2F)ccc1O | 5.34% (active) | 17% | -23.7% (active) | 11.3% | 4.61% (active) | 2.22% (active) | -75.3% (active) | -14.4% (active) | 6.5% (active) | 4.38% (active)
O=C(Nc1nc2ccc([N+](=O)[O-])cc2s1)Nc1ccccc1I | 1.19% (active) | 1.95% (active) | -1.46% (active) | 10.5% | 2.73% (active) | 9.44% (active) | -78.5% (active) | 3.63% (active) | 9.2% (active) | 15.8%
O/N=C(\CSc1nnc(-c2c[nH]c3ccccc23)n1-c1ccccc1)c1ccc(Cl)cc1 | -48.1% (active) | 4.47% (active) | 48% | 17.4% | 30.5% | -38% (active) | 21.2% | -43.2% (active) | -89.3% (active) | 21.2%
CCCCCCCCCCCCCCCCCCCC(=O)NCCc1c[nH]c2ccc(OC(=O)NOCCOCCOCCOCCOCCOCCOCCOCCOCCOCCOCCOCCOCCOCCOCCOCCOCCOCCOCCOCCOCCOCCOC)cc12 | 77.7% | -71.8% (active) | 37.3% | 22.3% | -16.8% (active) | 6.43% (active) | -16.3% (active) | -69.4% (active) | -90.7% (active) | -2.99% (active)
Nc1n[nH]c2cccc(C#Cc3cccc(NC(=O)Nc4cc(C(F)(F)F)cc(C(F)(F)F)c4)c3)c12 | -81.8% (active) | -49.7% (active) | -0.721% (active) | -19.7% (active) | -78.5% (active) | -4.77% (active) | -100% (active) | -90.9% (active) | -100% (active) | -88.5% (active)
CO[C@@H]1CSSC1Cn1nc(-c2ccc(Oc3ccccc3)cc2)c2c(N)ncnc21 (stereo not given in full) | 37.2% | 28.5% | 97.9% | 69.1% | 49.5% | 43.6% | 7.95% (active) | -53.9% (active) | 39.4% | -34.4% (active)
C#CCNC(=O)[C@]12CCC(C)(C)C[C@H]1C1=CC[C@@H]3[C@@](C)(CCC#N)[C@H](C(=C)C)CC[C@@]3(C)[C@]1(C)CC2 | 33.2% | 48.9% | 82.5% | 64.3% | 54.6% | 26.3% | 42.7% | 52.1% | -53.1% (active) | 74.6%
CN1C(=O)/C(=C/c2nccs2)SC1=S | 68.8% | 99.4% | 66.4% | 90.5% | 90.7% | 109% | 96.6% | 79% | 62.7% | 95.8%
COc1ccc(C(C)=C(c2ccc(OCCCN(C)C)cc2)c2ccc(OCCCN(C)C)cc2)cc1 | -72.7% (active) | -94.3% (active) | -95.3% (active) | -97.4% (active) | -97.5% (active) | -82.3% (active) | -98.5% (active) | -96.6% (active) | -92.5% (active) | -97.9% (active)
COc1ccc2nc(Cl)c(-c3cc(-c4ccccc4)nc(N)n3)cc2c1 | -64.5% (active) | 7.7% (active) | -1.67% (active) | 7.38% (active) | -62.4% (active) | 33.6% | 66% | 28.4% | -86% (active) | 61.4%
Clc1ccc2c(N/N=C/c3c[nH]c4ccc(Br)cc34)ccnc2c1 | -80.3% (active) | -3.08% (active) | -91.1% (active) | -85.6% (active) | -25.6% (active) | -52.9% (active) | -100% (active) | -85.4% (active) | -77.7% (active) | -98.5% (active)
CC(=C(c1ccc(OCCN2CCCCC2)cc1)c1ccc(OCCN2CCCCC2)cc1)c1ccccc1 | -0.0525% (active) | -26.2% (active) | 84.1% | 38.7% | 1.29% (active) | 47.5% | -90.9% (active) | -79% (active) | -96.6% (active) | -93.9% (active)
